Assay outcomes as filed in PubChem.
Compounds with a hit are over-represented: about 1.2% of the library has one in this group of screens.
NOD2-RIPK2 inh – NOD2-RIPK2 binding disruptors in cells, primary screen, fluorescence, CHO cells, BLA complementation; Receptor-interacting serine/threonine-protein kinase 2 (Homo sapiens), O43353; CCF4 ratio; inhibition, % at 4.98 µM; 360,000 tested, 0.38% active; in the data active = inhibition above about 21%
Target sequence (O43353 whole entry, looked up): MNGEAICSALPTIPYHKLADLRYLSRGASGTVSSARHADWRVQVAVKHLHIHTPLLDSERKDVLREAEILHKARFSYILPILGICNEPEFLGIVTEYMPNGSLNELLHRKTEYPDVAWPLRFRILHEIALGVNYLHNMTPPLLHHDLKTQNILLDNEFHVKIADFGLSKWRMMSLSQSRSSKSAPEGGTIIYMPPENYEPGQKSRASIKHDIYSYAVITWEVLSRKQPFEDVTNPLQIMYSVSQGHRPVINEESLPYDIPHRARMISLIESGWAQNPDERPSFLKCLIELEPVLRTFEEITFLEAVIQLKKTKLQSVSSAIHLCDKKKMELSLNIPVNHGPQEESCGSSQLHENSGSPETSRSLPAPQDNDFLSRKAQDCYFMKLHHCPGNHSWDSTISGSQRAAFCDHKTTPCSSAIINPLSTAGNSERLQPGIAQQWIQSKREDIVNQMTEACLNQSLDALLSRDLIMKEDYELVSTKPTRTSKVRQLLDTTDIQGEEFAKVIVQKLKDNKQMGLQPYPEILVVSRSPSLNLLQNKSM
GC-A act – GC-A stimulated cGMP production enhancers – HEK293 GC-A cells, cGMP TR-FRET, EC30 ANP, primary screen; 0% at EC30 ANP, 100% saturating ANP; activation, % at 10 µM; AID 1671463, 2021; Atrial natriuretic peptide receptor 1 (Homo sapiens), P16066; 370,000 tested, 0.14% active; in the data active = activation above about 40%
TLR4-MyD88 BLA – inhibitors of TLR4-MyD88 association in cells, primary screen, cell-based, HeLa CL3-4, BLA complementation, FRET ratio. Toll-like receptor 4 (Homo sapiens) + Myeloid differentiation primary response protein …. HeLa CL3-4 TLR4/MyD88 BLA complementation. inhibition, % at 8.4 µM. 200,000 tested, 0.18% active; in the data active = inhibition above about 25%
TLR9-MyD88 inh – inhibitors of TLR9-MyD88 association in cells, primary screen, cell-based, CHO, BLA complementation, fluorescence; Toll-like receptor 9 (Homo sapiens) + Myeloid differentiation primary response protein …; CCF4 FRET ratio; inhibition, % at 4.98 µM; 340,000 tested, 0.21% active;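 active = inhibition above the mean over all tested compounds plus 3 SD, cut at about 21% in these data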
Neddyl block – inhibitors of cullin neddylation, primary screen, biochemical, TR-FRET, uHTS, NAE and Ubc12. NEDD8-conjugating enzyme Ubc12 (Homo sapiens) + NEDD8-activating enzyme E1 regulatory …. 360,000 tested, 0.58% active. inhibition, % at 25 µM; in the data active = inhibition above about 36%
NPR2 activator – human GC-B receptor activators, primary screen, HEK293 GC-B cells, cGMP TR-FRET, EC30 CNP; Atrial natriuretic peptide receptor 2 (Homo sapiens), P20594; 0% at EC30 CNP, 100% saturating CNP; activation, % at 10 µM; 370,000 tested, 0.11% active; AID 1920062, 2024;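 active = activation at 10 µM reaching about 35% in either raw or pattern-adjusted values, limit read from the data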
TLR4-MyD88 conf – TLR4-MyD88 association inhibitors, retest, confirmation, cell-based, HeLa CL3-4, BLA complementation, FRET ratio; shares compounds with TLR4-MyD88 BLA; CCF4 FRET ratio; inhibition, % at 8.4 µM; 350 tested, 50% active;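 active = mean inhibition across three repeat runs above about 25% carried over from the earlier screen, limit read from the data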
BLA inh HeLa – counter-screen for TLR4-MyD88 inhibitors: beta-lactamase reporter inhibitors; shares compounds with TLR4-MyD88 BLA; HeLa BLA reporter, CCF4 FRET ratio; inhibition, % at 8.4 µM; 350 tested, 63% active; AID 1237;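 active = mean inhibition over three repeats above about 26% taken from the earlier screen, limit read from the data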;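 note: HeLa cells stably expressing beta-lactamase reporter as counterscreen for TLR4-MyD88 inhibitors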
TLR9-MyD88 conf – TLR9-MyD88 association inhibitors, retest, confirmation, cell-based, CHO, BLA complementation, fluorescence, triplicate. shares compounds with TLR9-MyD88 inh. CCF4 FRET ratio. inhibition, % at 4.98 µM. 680 tested, 51% active;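 active = mean inhibition across three repeats above about 21% taken from the earlier screen, limit read from the data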;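 note: blue over green emission ratio reports constitutive TLR9 MyD88 association via BLA complementation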
BLA counter-1 – beta-lactamase reporter inhibitors in CHO cells, artefact control for TLR9-MyD88 binding inhibitor project, cell-based, fluorescence; shares compounds with TLR9-MyD88 inh; CHO-BLA cells, CCF4 FRET ratio, BLA reporter; inhibition, % at 4.98 µM; 680 tested, 7% active; AID 540251, 2011;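 active = mean inhibition above a 50% cutoff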;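 note: counterscreen of TLR9-MyD88 hits on CMV-driven BLA in CHO-K1 cells; higher means less blue over green ratio so more BLA blockade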
TLR9 CHO tox – CHO cell viability loss – luminescence, single concentration, cytotoxicity control for TLR9-MyD88 binding inhibitor project. 680 tested, 39% active. shares compounds with TLR9-MyD88 inh. inhibition, % at 4.98 µM. TLR9-MyD88 CHO cells cytotoxicity; in the data active = inhibition above about 11%
NOD2 RIPK2 conf – NOD2-RIPK2 binding disruptors, retest, confirmation, fluorescence, CHO cells, BLA complementation, triplicate. shares compounds with NOD2-RIPK2 inh. CCF4 FRET. inhibition, % at 4.98 µM. 1,200 tested, 70% active. AID 624370, 2012;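 active = mean inhibition across replicates above a set limit taken from the earlier primary screen, cut at about 21% in these data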
BLA counter-2 – counter-screen for NOD2-RIPK2 interaction inhibitors: BLA reporter | CHO BLA reporter, CCF4 FRET ratio, counterscreen | inhibition, % at 4.98 µM | shares compounds with NOD2-RIPK2 inh | 1,200 tested, 57% active;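 active = mean inhibition above the low-control mean inhibition plus three low-control SD, cut at about 11% in these data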
Numbers stand for hits; . = inactive; / = no result given.

SMILES	NOD2-RIPK2 inh	GC-A act	TLR4-MyD88 BLA	TLR9-MyD88 inh	Neddyl block	NPR2 activator	TLR4-MyD88 conf	BLA inh HeLa	TLR9-MyD88 conf	BLA counter-1	TLR9 CHO tox	NOD2 RIPK2 conf	BLA counter-2
Oc1c(Cl)cc(Cl)cc1/C=C/c1ccc2cccc(O)c2n1	37	.	34	27	.	.	.	43	.	.	.	47	54
Cc1ccc(S(=O)(=O)N2[C@H](CC(=O)c3cccc4ccccc34)OC[C@@H]2C)cc1	.	.	/	/	.	.	/	/	/	/	/	/	/
NC(N)=NC(=O)c1nc(Cl)c(N2CCCCCC2)nc1N	.	.	/	.	.	.	/	/	/	/	/	/	/
CCOc1ccc(/C=C/[N+](=O)[O-])c2ccccc12	58	/	27	.	.	/	.	.	/	/	/	91	.
c1cc(SC2CCCCC2)cc(-c2nc3cnccn3c2NC2CCCCC2)c1	33.5	.	/	33.1	/	.	/	/	33.3	.	.	51.6	65.8
COC(=O)[C@]12C[C@H](CC(=O)NCCCCc3ccccc3)C(=O)N(CCC3=CCCCC3)C1=C[C@H](COCc1ccccc1)O[C@@H]2C	/	.	/	/	/	.	/	/	/	/	/	/	/
O=C(O)c1ccc(CN2C[C@@H](CO)O[C@@H](n3cnc4c(Nc5ccccc5)ncnc43)C2)cc1	.	.	/	/	.	.	/	/	/	/	/	/	/
O=C(/C=N/O)Nc1ccc2sc3ccccc3c2c1	21.2	.	/	34.1	.	.	/	/	.	.	.	.	14.7
COc1ccc(Cn2cc3c(-c4ccc(F)cc4)nnc-3c3cc(OC)c(OC)cc32)cc1	63	.	28	50	/	.	25	41	31	.	.	66	72
COCCCNC(=O)C[C@@H]1C(=O)N(CCc2ccc(Cl)cc2)C2=CCCCC[C@]21C(=O)OC	/	.	/	/	/	.	/	/	/	/	/	/	/
CC(C)CC(N)c1csc(NC(=O)c2cc(C(C)(C)C)nn2Cc2ccccc2)n1 (configuration not stated)	.	.	/	/	.	.	/	/	/	/	/	/	/
